Records with an inconclusive call do not appear. Where a call stands in place of a potency, no number is given. Activity calls are given as the source filed them. Unless noted, calls come from the whole dose curve; as a rule, active = well fitted curve in the direction sought with a large enough effect in the repeat runs; inconclusive = weak or mixed curves; inactive = no such curve, though single readings can be large; an effect the other way counts as inactive or inconclusive. Non-standard residues stand in square brackets, D forms with d. Residues, ends and D or L forms follow the SMILES beside them. Orn = NCCC[C@H](N)C(=O)O
Assays:
[1] = qHTS assay to identify small molecule antagonists of the glucocorticoid receptor (GR) signaling pathway - cell viability counter screen (AID 720693); note: nearly all actives have a fitted effect of over 55% in size; note: potency is the fitted concentration of half-maximal effect
[2] = qHTS assay for identifying genotoxic compounds that show differential cytotoxicity against isogenic chicken DT40 cell lines with known DNA damage response pathways - wild type cell line (AID 743012); note: nearly all actives have a fitted effect of over 60% in size; note: potency is the fitted concentration of half-maximal effect
How it was run: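 Luminescent ATP viability signal (CellTiter-Glo, 30 min RT) recorded after wild type DT40 cells were incubated with compounds for 40 h at 37 C/5% CO2.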

[3] = qHTS assay for identifying genotoxic compounds that show differential cytotoxicity against isogenic chicken DT40 cell lines with known DNA damage response pathways - Rev3 mutant cell line (AID 743014); note: nearly all actives have a fitted effect of over 55% in size; note: potency is the fitted concentration of half-maximal effect
[4] = qHTS assay for identifying genotoxic compounds that show differential cytotoxicity against isogenic chicken DT40 cell lines with known DNA damage response pathways - Rad54/Ku70 mutant cell line (AID 743015); note: nearly all actives have a fitted effect of over 60% in size; note: potency is the fitted concentration of half-maximal effect
[5] = qHTS assay to identify small molecule antagonists of the androgen receptor (AR) signaling pathway - cell viability counter screen (AID 743033; note: nearly all actives have a fitted effect of over 45% in size; note: potency is the fitted concentration of half-maximal effect)
[6] = qHTS assay to identify small molecule antagonists of the androgen receptor (AR) signaling pathway using the MDA cell line - cell viability counter screen (AID 743041; note: nearly all actives have a fitted effect of over 45% in size; note: potency is the fitted concentration of half-maximal effect)
How it was run: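 Cytotoxicity counter screen: MDA-kb2 AR-luc cells, compound + R1881, 16 h, 37C, 0% CO2; CellTiter-Fluor added at 15.5 h, fluorescence read after 30 min.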

[7] = molecular target: Androgen receptor (Homo sapiens) (UniProt P10275); assay: qHTS assay to identify small molecule antagonists of the androgen receptor (AR) signaling pathway (AID 743035; active = well fitted inhibition curve with a large enough effect in the signal ratio in the repeat runs, not every such curve was filed as active; the % refers to the signal ratio)
How it was run: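 Quantitative HTS of the Tox21 10K library used HEK293 AR-UAS-bla cells stimulated with R1881 alongside compound for 16 h at 37C, followed by beta-lactamase FRET detection (LiveBLAzer B/G, 2 h, RT).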

[8] = molecular target: Androgen receptor (Homo sapiens) (UniProt P10275); assay: qHTS assay to identify small molecule agonists of the androgen receptor (AR) signaling pathway (AID 743036; active = well fitted activation curve with a large enough effect in the signal ratio in the repeat runs, with a control signal flat, not every such curve was filed as active; the % refers to the signal ratio)
How it was run: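 Activation was read as beta-lactamase FRET signal from LiveBLAzer B/G substrate, added for 2 h at room temperature. Before that, GeneBLAzer AR-UAS-bla GripTite (HEK293) cells had 16 h compound exposure at 37C.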

[9] = molecular target: Androgen receptor (Homo sapiens) (UniProt P10275); assay: qHTS assay to identify small molecule agonists of the androgen receptor (AR) signaling pathway using the MDA cell line (AID 743040; note: nearly all actives have a fitted effect of over 20% in size)
How it was run: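 Luciferase read-out, ONE-Glo, 30 min RT. Cells: MDA-kb2 AR-luc, MMTV promoter with AR and GR response elements. Compound exposure 16 h, 37C, 0% CO2, after 5 h pre-incubation. qHTS agonist mode.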

[10] = molecular target: Androgen receptor (Homo sapiens) (UniProt P10275); assay: qHTS assay to identify small molecule antagonists of the androgen receptor (AR) signaling pathway using the MDA cell line (AID 743042; note: nearly all actives have a fitted effect of over 55% in size)
How it was run: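 MDA-kb2 breast carcinoma cells carrying MMTV-luciferase (AR/GR responsive) were co-treated with compounds and the agonist R1881 for 16 h at 37C. Inhibition read as ONE-Glo luminescence; CellTiter-Fluor fluorescence measured in parallel for cytotoxicity.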

Chain of Androgen receptor (Homo sapiens) (P10275 whole entry, looked up): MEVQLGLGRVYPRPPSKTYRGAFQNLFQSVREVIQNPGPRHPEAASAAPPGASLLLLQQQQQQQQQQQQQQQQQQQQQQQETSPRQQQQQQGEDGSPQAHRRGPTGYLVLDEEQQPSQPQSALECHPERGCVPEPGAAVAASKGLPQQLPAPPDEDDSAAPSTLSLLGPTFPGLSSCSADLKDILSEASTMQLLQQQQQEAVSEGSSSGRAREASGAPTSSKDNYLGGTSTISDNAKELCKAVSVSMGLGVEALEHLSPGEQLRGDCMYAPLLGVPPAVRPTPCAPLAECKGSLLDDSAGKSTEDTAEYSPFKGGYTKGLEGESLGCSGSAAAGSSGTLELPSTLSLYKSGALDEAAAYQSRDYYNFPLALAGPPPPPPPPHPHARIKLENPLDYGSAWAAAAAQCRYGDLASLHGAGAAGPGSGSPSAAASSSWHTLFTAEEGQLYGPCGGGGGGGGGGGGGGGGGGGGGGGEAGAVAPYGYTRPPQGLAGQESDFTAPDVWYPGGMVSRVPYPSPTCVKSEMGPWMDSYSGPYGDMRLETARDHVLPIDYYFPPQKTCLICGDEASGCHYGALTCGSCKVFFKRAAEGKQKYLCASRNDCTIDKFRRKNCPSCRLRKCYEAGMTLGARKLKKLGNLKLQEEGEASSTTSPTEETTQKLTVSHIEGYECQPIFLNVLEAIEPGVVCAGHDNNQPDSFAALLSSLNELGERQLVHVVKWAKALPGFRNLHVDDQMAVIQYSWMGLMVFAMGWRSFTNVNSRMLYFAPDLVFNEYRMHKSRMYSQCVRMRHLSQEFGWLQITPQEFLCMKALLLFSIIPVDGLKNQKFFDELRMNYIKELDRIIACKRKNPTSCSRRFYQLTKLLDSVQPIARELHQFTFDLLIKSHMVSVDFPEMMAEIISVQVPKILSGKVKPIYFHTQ

SMILES | Potency [1] | Potency [2] | Potency [3] | Potency [4] | Potency [5] | Potency [6] | Potency [7] | Potency [8] | Potency [9] | Potency [10]
C=C1C(=C/C=C2\CCC[C@]3(C)[C@@H]([C@H](C)CCCC(C)C)CC[C@@H]23)C[C@@H](O)C[C@@H]1O | 21.3 µM (active) | 5.96 µM (active) | 13.3 µM (active) | 6.68 µM (active) | inactive | inactive | – | – | – | –
CCc1cn([C@H]2C[C@H](O)[C@@H](CO)O2)c(=O)[nH]c1=O | inactive | inactive | inactive | inactive | inactive | inactive | – | – | – | –
NCC(O)CC(=O)O (centres undefined) | inactive | inactive | inactive | inactive | inactive | inactive | – | – | – | –
CC(C)C[C@@H]1NC(=O)[C@H](CCCN)NC(=O)[C@H](C(C)C)NC(=O)[C@@H]2CCCN2C(=O)[C@@H](Cc2ccccc2)NC(=O)[C@H](CC(C)C)NC(=O)[C@H](CCCN)NC(=O)[C@H](C(C)C)NC(=O)[C@@H]2CCCN2C(=O)[C@@H](Cc2ccccc2)NC1=O (cyclo(V[Orn]L[dF]PV[Orn]L[dF]P)) | 19 µM (active) | 0.376 µM (active) | 0.075 µM (active) | 0.0944 µM (active) | 2.68 µM (active) | 1.97 µM (active) | – | – | – | –
C[C@H](Cc1ccc(O)c(O)c1)[C@@H](C)Cc1ccc(O)c(O)c1 | inactive | 10.6 µM (active) | 23.7 µM (active) | 10.6 µM (active) | inactive | inactive | – | – | – | –
CC(=O)OCC(=O)[C@@]1(O)CC[C@H]2[C@@H]3CCC4=CC(=O)CC[C@]4(C)C3=CC[C@@]21C | inactive | inactive | inactive | inactive | inactive | inactive | – | – | – | –
C=CC[N@@+]12CC[C@@]34c5ccccc5N5/C=C6/[C@H]7C[C@H]8[C@@]9(CC[N@@+]8(CC=C)C/C7=C/CO)c7ccccc7N(/C=C(/[C@@H](C[C@@H]31)/C(=C\CO)C2)[C@H]54)[C@@H]69 | inactive | inactive | inactive | inactive | inactive | inactive | – | – | – | –
C=CCN1C(=O)C(CC(C)C)NC1=S (centres undefined) | inactive | inactive | inactive | inactive | inactive | inactive | – | – | – | –
CCCCC[C@H](O)/C=C/[C@@H]1[C@@H](C/C=C\CCCC(=O)O)[C@@H](O)C[C@H]1O | inactive | inactive | inactive | inactive | inactive | inactive | – | – | – | –
CC1(C)S[C@@H]2[C@H](NC(=O)[C@@H](NC(=O)N3CCNC3=O)c3ccccc3)C(=O)N2[C@H]1C(=O)O | inactive | inactive | inactive | inactive | inactive | inactive | – | – | – | –
CCC(NC(C)C)C(O)c1ccc(O)c(O)c1 (centres undefined) | inactive | inactive | inactive | inactive | inactive | inactive | – | – | – | –
NCC[C@H](O)C(=O)N[C@@H]1C[C@H](N)[C@@H](O[C@H]2O[C@H](CN)CC[C@H]2N)[C@H](O)[C@H]1O[C@H]1O[C@H](CO)[C@@H](O)[C@H](N)[C@H]1O | inactive | inactive | inactive | inactive | inactive | inactive | – | – | – | –
COc1c(Br)cc(Br)c(C)c1Br | inactive | inactive | inactive | inactive | inactive | inactive | – | – | – | –
CC(=O)N[C@@H](C=O)[C@H](O)[C@H](O)[C@@H](O)CO | inactive | inactive | inactive | inactive | inactive | inactive | – | – | – | –
CC[N+](CC)(CC)CCC(O)(c1ccccc1)C1CCCCC1 (centres undefined) | inactive | inactive | inactive | inactive | inactive | inactive | – | – | – | –
O=C1[O][Bi][O]c2ccccc21 | inactive | inactive | inactive | inactive | inactive | inactive | – | – | – | –
CO/N=C(\C(=O)N[C@@H]1C(=O)N2C(C(=O)[O-])=C(C[n+]3cccc4c3CCC4)CS[C@H]12)c1csc(N)n1 | inactive | inactive | inactive | inactive | inactive | inactive | – | – | – | –
CCN(CC)CC#CCOC(=O)C(O)(c1ccccc1)C1CCCCC1 (centres undefined) | inactive | 11.9 µM (active) | 13.3 µM (active) | 26.6 µM (active) | inactive | inactive | – | – | – | –
CC12CCC(C1)C(C)(C)C2=O (centres undefined) | inactive | inactive | inactive | inactive | – | inactive | inactive | inactive | inactive | inactive
CO[C@H]1C[C@H](O[C@H]2[C@H](C)[C@@H](O[C@@H]3O[C@H](C)C[C@H](N(C)C)[C@H]3O)[C@@H](C)C[C@]3(CO3)C(=O)[C@H](C)[C@@H](O)[C@@H](C)[C@@H](C)OC(=O)[C@@H]2C)O[C@@H](C)[C@@H]1O | inactive | inactive | inactive | inactive | inactive | inactive | – | – | – | –
O=C(O)CCCC/C=C(\c1ccccc1)c1cccnc1 | inactive | inactive | inactive | inactive | inactive | inactive | – | – | – | –
